High-throughput results deposited in PubChem BioAssay by The Scripps Research Institute Molecular Screening Center.
TEAD-YAP block – TEAD-YAP interaction inhibition; inhibition, % at 9.12 µM; 1.4% of 640,000 active; HEK-TIYL cells, TEAD-Gal4/YAP UAS-luciferase luminescence; in the data active means inhibition above about 32%
MITF inh – inhibitors of human MITF; 0.91% of 650,000 active; O75030; AlphaScreen MITF homodimerization, bead proximity signal; inhibition, % at 2.6 µM; in the data active means inhibition above about 50%
Target sequence (O75030 whole entry, looked up): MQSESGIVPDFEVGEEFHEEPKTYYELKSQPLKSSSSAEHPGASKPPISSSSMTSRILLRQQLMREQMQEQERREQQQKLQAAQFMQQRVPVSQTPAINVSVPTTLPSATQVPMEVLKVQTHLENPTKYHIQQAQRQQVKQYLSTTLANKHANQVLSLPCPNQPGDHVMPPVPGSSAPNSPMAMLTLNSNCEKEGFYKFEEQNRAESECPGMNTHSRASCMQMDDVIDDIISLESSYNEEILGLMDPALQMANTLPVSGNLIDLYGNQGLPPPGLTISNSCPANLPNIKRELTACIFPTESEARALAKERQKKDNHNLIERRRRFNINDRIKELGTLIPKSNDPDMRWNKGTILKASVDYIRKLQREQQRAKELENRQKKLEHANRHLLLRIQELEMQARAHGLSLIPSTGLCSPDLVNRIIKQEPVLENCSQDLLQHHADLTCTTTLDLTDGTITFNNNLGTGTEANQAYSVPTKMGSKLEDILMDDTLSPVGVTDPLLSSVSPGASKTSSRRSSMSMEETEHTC
FBW7 act – activators of human E3 ligase FBW7; Q969H0; AlphaScreen FBW7–phospho-cyclin E peptide binding, activator screen; normalized activity (activation), % at 26.1 µM; 0.13% of 650,000 active; AID 1259310; in the data active means normalized activity above about 1.9%;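 further: purified mutant Fbw7 with reduced substrate affinity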
GPR151 ag – activates the human receptor GPR151; PathHunter beta-arrestin GPR151 cells, luminescence; activation, % at 11.2 µM; 1% of 650,000 active; AID 1508602; in the data active means activation above about 4.9%
Hits are given with their value; . = inactive; ! = a repeat was not active. The list is not random: actives were taken first. Their share in the collection is about 3.5%.

SMILES	TEAD-YAP block	MITF inh	FBW7 act	GPR151 ag
CC1=NN(c2cccc(C(=O)O)c2)C(=O)/C1=C\c1ccc(-c2cccc(C(=O)O)c2)o1	.	62	.	.
O=C(COC(=O)c1cc(O)c(O)c(O)c1)Nc1ccc(F)cc1	.	67.9	.	.
CCOC(=O)C1CCN(C(=O)c2cc(S(=O)(=O)N3CCCC3)cn2C)CC1	.	.	.	.
COc1ccc(S(=O)(=O)Cc2ccccc2)cc1N	.	.	.	.
COc1ccccc1Cn1cnc2ccccc21	.	.	.	.
COC(=O)Nc1nc2ccc(C(=O)c3ccccc3)cc2[nH]1	33	.	.	.
O=C(Nc1cnn(C23CC4CC(CC(C4)C2)C3)c1)c1cnn2cccnc12	58	.	.	.
Cc1ccccc1C(OCCN(C)C)c1ccccc1 (configuration not stated)	.	.	1.9!	.
O=C1N=C(N2CCOCC2)S/C1=C/C=C/c1ccccc1	45	.	.	.
Oc1ccc(-c2csc(Nc3ccccc3)n2)cc1O	.	66.3	.	.
Cc1cccc(-n2ncc3c(N4CCCCCC4)ncnc32)c1	74	.	.	.
COc1cccc2sc(Nc3nc(-c4cccnc4)cs3)nc12	39	.	.	.
C/C(=N\N=C(N)N)c1ccc(N2CCOCC2)cc1	52	.	.	.
C=CCn1c(SCc2ccccc2Cl)nc2c1c(=O)[nH]c(=O)n2C	53.3	.	.	.
c1cncc(CNc2nc(Nc3ccc4ncccc4c3)nc3c2ncn3-c2ccsc2)c1	33	.	.	.
CC(C)Cc1ccc(-c2cc(C(=O)N/N=C/c3ccncc3)[nH]n2)cc1	45	.	.	.
CC(=O)Nc1cc(OC(C)=O)c2nonc2c1OC(C)=O	99	.	.	.
COc1ccc(-c2c(C#N)c(N)nc3sc(C(N)=O)c(N)c23)cc1OC	.	.	.	.
Cc1ncc(CO)c(/C=N/NC(=O)c2cc(O)c(O)c(O)c2)c1O	.	99	.	.
CCOC(=O)c1c(C)nc(Nc2nc3ccccc3o2)nc1-c1ccccc1	.	.	.	.
COc1ccc(C2=CC(c3ccccc3F)n3c(nc4ccccc43)N2)cc1 (configuration not stated)	35	.	.	.
Ic1ccc(CSc2nc3ccccc3[nH]2)cc1	.	.	.	.
CC/C(=C\C(=O)c1ccccc1)Nc1ccc(OC)cc1OC	.	.	.	.
NC(=O)CCC(NC(=O)NC1CCCCC1)C(=O)O (configuration not stated)	.	.	2.1	.
CCOC(=O)N1CCC(Nc2ncnc3c2cnn3-c2ccc(C)cc2C)CC1	39	.	.	.
SMILES	TEAD-YAP block	MITF inh	FBW7 act	GPR151 ag
Cc1cc(/C=C\c2nc(O)c([N+](=O)[O-])c(=O)[nH]2)c(C)n1-c1ccc(C(=O)O)cc1	.	62.8	.	.
CCOc1cc(-c2cc(OCC)c3c(C)oc(C)c3c(=O)c2)ccc1O	.	.	.	.
CCCOc1ccc(/C(O)=C2\C(=O)C(=O)N(CCN(C)C)C2c2ccc(OC)c(OC)c2)c(C)c1 (configuration not stated)	.	.	.	.
COc1ccc(O)c(C2=Nc3ccccc3N=C(c3ccc(C(C)(C)C)cc3)C2)c1	56	.	.	.
Cc1ccc(C2=CC(c3ccc(C)cc3)n3c(nc4ccccc43)N2)cc1 (configuration not stated)	.	.	.	.
Cn1cccc1C(CNS(=O)(=O)c1cc(F)ccc1F)N1CCCC1 (configuration not stated)	.	.	.	.
CC12CC(=O)NC1N=C(c1ccccc1O)C2 (configuration not stated)	.	.	.	.
COc1ccc(-c2cc(C(F)(F)F)n3nc(C(=O)N4CCC(C)CC4)cc3n2)cc1	.	.	.	.
Cc1cc(C)c2nc3c(cc2c1)CN(Cc1ccco1)C(=O)CO3	.	.	.	.
Cc1nc(C)c2c(=O)cc(-c3ccccc3)[nH]c2n1	52	.	.	.
O=[N+]([O-])c1ccccc1OCCCCN1CCCC1	.	.	.	.
O=C(O)c1c(O)c2ccccc2[nH]c1=O	.	.	.	.
Fc1ccccc1N1CCN(C2CCN(Cc3ccccc3)CC2)CC1	.	.	.	.
COc1ccc(/C=C2\SC(=Nc3cccc(O)c3)NC2=O)cc1OC	43	.	.	.
COc1cc(CNCCO)cc(Br)c1OCc1ccccc1	.	.	.	.
O=C(NCCN1CCOCC1)c1cccc(-n2ncc3ccc(Nc4ccccc4)cc32)c1	.	.	.	.
CCc1cc(CC)c2c(=O)c3ccccc3sc2c1	.	.	.	.
Cc1sc2nc(C)n(C3CCN(C(=O)c4ccncc4)CC3)c(=O)c2c1C	40	.	.	.
CC1Cc2ccccc2N1C(=O)CN1C(=O)C(=O)N(C2CCCC2)C1=O (configuration not stated)	.	.	.	.
O=C(NC1CCCC1)c1cc(-c2ccc(O)cc2)on1	40	.	.	.
CCCNc1ncnc2c1nc(Nc1ccc(N3CCOCC3)cc1)n2C(C)C	.	.	.	.
CCOc1ccc(N=C(NN)c2ccc3ccccc3n2)cc1	94	.	.	.
Cc1ccc(-c2c3cc(O)c(=O)cc-3oc3cc(O)c(O)cc23)cc1	.	102.2	.	.
CCOc1cc2c(cc1OCC)C(C(=O)O)C(c1cccc(OC)c1OC)N(C)C2=O (configuration not stated)	.	.	.	.
CCC(=O)N1N=C(c2c(-c3ccccc3)c3cc(Br)ccc3[nH]c2=O)CC1c1ccc(Br)cc1 (configuration not stated)	.	.	.	.
SMILES	TEAD-YAP block	MITF inh	FBW7 act	GPR151 ag
COc1cc(NS(=O)(=O)c2ccc3c(c2)Cc2ccccc2-3)cc(OC)c1OC	41.7	.	.	.
CC(=O)c1cccc(NC(=O)Cn2nc(C(F)(F)F)c(Cl)c2C)c1	.	.	.	.
Cc1ccc(-n2c(SCC(=O)NCc3ccco3)nc3n[nH]c(C)c3c2=N)cc1C	56	.	.	.
COc1ccc(/C=N/Nc2nnc3c(n2)[nH]c2ccccc23)cc1Br	.	.	.	.
COc1cc(Nc2nc(-c3csc4ccccc34)nc3c2ncn3CCN2CCCC2=O)cc(OC)c1OC	.	.	.	.
Cc1oc2ccccc2c1CN1CCc2nc(N3CCCC3)[nH]c(=O)c2C1	.	.	.	.
Cc1ccc(C)c(NC(=O)Cn2cc3c(n2)CCCC3)c1	.	.	.	.
CN1CCN(CC(O)COCc2ccc(Cl)cc2)CC1 (configuration not stated)	.	.	.	.
CCOc1cc(/C=C2\C(=O)N(c3cccc(C(=O)O)c3)N=C2C)cc(Cl)c1OC	.	61	.	.
CCOc1ccc(-c2cc(=O)c3cc(O)ccc3o2)cc1	47.0	.	.	.
O=C(O)c1cc2c3c(c1)C1C=CCC1CN3CC1CC=CC21 (configuration not stated)	.	75.9	.	.
CC(=O)c1c(C)[nH]c(C(=O)CSc2nnc(NCc3ccccc3)s2)c1C	42	.	.	.
